Measured values: PubChem BioAssay AID651650 (Sanford-Burnham Center for Chemical Genomics, 2012)

target: Neuropilin-1 (Homo sapiens) (UniProt O14786); test: NRP-1 b1b2 CendR peptide binding inhibitors, dose response, biochemical, FP and AlphaScreen panel (AID 651650); details: NRP-1 b1b2 / RPARPAR peptide binding, FP or AlphaScreen; run 1, at 100 µM (top of the series)
Sequence (O14786 whole entry, looked up): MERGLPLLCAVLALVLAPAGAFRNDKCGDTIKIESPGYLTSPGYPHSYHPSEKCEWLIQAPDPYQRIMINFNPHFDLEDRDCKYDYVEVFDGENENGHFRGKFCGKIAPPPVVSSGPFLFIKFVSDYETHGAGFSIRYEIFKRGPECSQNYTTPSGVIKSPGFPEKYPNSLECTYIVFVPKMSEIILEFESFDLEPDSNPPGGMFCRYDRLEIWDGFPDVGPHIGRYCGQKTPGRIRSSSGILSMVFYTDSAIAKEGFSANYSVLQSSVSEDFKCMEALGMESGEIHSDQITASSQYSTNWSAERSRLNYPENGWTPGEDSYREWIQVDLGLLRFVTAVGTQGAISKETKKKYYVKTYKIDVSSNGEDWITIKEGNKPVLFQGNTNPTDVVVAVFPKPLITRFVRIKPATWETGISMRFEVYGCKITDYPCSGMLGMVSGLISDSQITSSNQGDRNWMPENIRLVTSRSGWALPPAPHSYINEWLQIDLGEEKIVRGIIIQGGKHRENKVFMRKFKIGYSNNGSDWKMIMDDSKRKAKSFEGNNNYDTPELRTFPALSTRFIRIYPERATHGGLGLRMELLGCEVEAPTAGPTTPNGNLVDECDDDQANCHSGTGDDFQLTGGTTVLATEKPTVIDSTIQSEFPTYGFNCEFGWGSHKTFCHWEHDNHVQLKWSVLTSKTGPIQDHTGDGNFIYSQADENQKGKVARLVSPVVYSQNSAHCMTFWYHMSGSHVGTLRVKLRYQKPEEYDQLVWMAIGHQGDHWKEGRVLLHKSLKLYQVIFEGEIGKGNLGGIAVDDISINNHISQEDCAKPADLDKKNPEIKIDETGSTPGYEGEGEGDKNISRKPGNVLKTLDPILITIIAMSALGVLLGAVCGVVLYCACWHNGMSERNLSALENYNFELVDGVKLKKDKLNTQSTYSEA

Row | Compound | inhibition [%]
1 | Cc1occc1C(=O)N1N=C(C2CC2)CC1(O)C(F)(F)F (stereo not given) | 35.3
2 | COc1cccc(OCC(=O)NNC(=S)Nc2ccc(Cl)cc2Cl)c1 | 27.2
3 | COc1cc(C(=O)OCCCOC(=O)c2cc(OC)c(OC)c(OC)c2)cc(OC)c1OC | 13.4
4 | O=[N+]([O-])c1cc(-c2csc(NCCc3nc4cc(C(F)(F)F)ccc4n3CCCO)n2)ccc1Cl | 33.1
5 | Fc1cc(Cl)ccc1Nc1nc(NCc2ccccc2)nc2ccsc12 | 23
6 | O=C(COC(=O)c1ccccn1)c1ccc([N+](=O)[O-])cc1 | 66.4
7 | CCOc1ccc(C2CC(c3ccc(CC)cc3)n3nc(N)nc3N2)cc1 (stereo not given) | 4.44
8 | Cc1ccccc1NC(=S)NC(=O)COc1ccccc1C | 98.2
9 | CCCCn1nnnc1C(c1cc2ccccc2o1)N(C)Cc1ccc(Cl)c(Cl)c1 (stereo not given) | 104
10 | CCOC(=O)C1(O)CC(C)=NN1C(=O)c1cccc(Br)c1 (stereo not given) | 35.1
11 | CCCS(=O)(=O)N1CCC(Cc2ccc(OC)cc2)(C(=O)OCC)CC1 | -57.8
12 | COc1ccc(-c2csc(Nc3cccnc3)n2)cc1 | 47.6
13 | CCn1cc(C(=O)N2CCN(C(=O)c3ccco3)CC2)c2cc(OC)c(OC)cc2c1=O | 77.9
14 | COc1ccc(N(CC(=O)NCc2ccco2)C(=O)CCC(=O)Nc2ccccn2)cc1 | -5.26
15 | Cc1cc(S(=O)(=O)NC2CCCCC2)ccc1OCC(=O)N1CCOCC1 | 97.6
16 | COc1cc(Cn2nnc3ccccc32)cc(Br)c1O | 37.3
17 | CCOc1c2ccc(C(=O)NCCc3cccs3)cc2nn1CC | -5.4
18 | O=C(O/N=C1/CCSc2ccccc21)c1ccccc1 | 17.1
19 | CCOC(=O)[C@]12CCCC=C1N(CCC1=CCCCC1)C(=O)[C@H](CC(=O)NCC13CC4CC(CC(C4)C1)C3)C2 | 20.7
20 | COc1cc2c(cc1OC)C(Nc1ccc(S(N)(=O)=O)cc1)=NC(C)(C)C2 | 71.9
